In this test the target is T1, Tyrosyl-tRNA synthetase, putative (Trypanosoma cruzi (strain CL Brener)) (UniProt Q4DSP6).
T1 sequence (whole entry): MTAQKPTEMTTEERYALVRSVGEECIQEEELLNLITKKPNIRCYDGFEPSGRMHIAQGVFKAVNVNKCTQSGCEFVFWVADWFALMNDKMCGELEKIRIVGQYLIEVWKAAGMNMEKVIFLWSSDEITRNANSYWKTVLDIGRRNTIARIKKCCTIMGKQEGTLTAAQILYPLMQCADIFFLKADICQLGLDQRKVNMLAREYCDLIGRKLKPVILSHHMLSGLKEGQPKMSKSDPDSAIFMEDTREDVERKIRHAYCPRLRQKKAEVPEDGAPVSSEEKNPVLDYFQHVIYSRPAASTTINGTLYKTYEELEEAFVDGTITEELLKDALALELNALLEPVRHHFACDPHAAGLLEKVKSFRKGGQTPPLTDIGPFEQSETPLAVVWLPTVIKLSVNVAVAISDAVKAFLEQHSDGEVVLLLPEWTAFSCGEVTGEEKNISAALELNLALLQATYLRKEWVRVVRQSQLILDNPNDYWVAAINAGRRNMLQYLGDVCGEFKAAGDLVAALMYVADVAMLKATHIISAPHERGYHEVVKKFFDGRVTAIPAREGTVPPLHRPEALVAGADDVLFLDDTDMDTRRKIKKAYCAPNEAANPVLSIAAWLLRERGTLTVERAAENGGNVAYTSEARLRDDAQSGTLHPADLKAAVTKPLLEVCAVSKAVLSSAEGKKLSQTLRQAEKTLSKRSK
Nature of the test: Trypanosoma cruzi tyrosyl tRNA synthetase (TcYRS) SOP. Type of test: functional. The settings on record: 30 µM. Further details: scale not given: direction of the effect not stated beside the values.
Regarding `CC(=O)N1CCCC1c1nccc(C)n1` (stereo not given), the Percent Effect was found to be 11.5%.

As for `CN(Cc1nccn1CC(F)(F)F)C(=O)c1cccc(C#N)c1`, the Percent Effect was determined as 5.2%.

As for `COc1ccc(-c2noc(CNC(C)Cn3cccn3)n2)c(OC)c1` (stereo not given), the Percent Effect was 25.9%.

For `NCC(=O)N1CCCC(c2cncc(Nc3ncccn3)n2)C1` (stereo not given), the Percent Effect was determined as 11.7%.

`O=C(Cc1ccccc1)N1CCC2(CC(=O)N(c3ccsc3)C2)C1` (stereo not given): the Percent Effect was -28.1%.

For the molecule `CCCSCC(=O)NS(=O)(=O)c1ccc2c(c1)OCCO2`, the Percent Effect came to 0%.

In the case of `O=C(NC1CC1)[C@H]1C[C@@H]2CCN(CCc3ccccc3)C[C@H]2O1`, the Percent Effect stood at 11.5%.

Consider `OC1CCCN(Cc2c(-c3ccco3)[nH]c3ncccc23)C1` (stereo not given), for which the Percent Effect worked out at 19.5%.

Turning to `Cn1cccc1C1CCCN1C(=O)NCCCn1cccn1` (stereo not given), the Percent Effect was found to be 8.64%.

Regarding `O=C(NC1(c2nnn(CCO)n2)CCCC1)c1ccccc1`, the Percent Effect was found to be 16.1%.

`O=C(Cc1ccccc1)N1CCC2(CC(=O)N(c3cccc(F)c3)C2)C1` (stereo not given): the Percent Effect was 3.7%.

As for `c1cncc(C2COC3(CCN(CC4CC4)CC3)C2)c1` (stereo not given), the Percent Effect was determined as 1.22%.

For `Cc1nc(C2CCCN(C(=O)c3ccc(OCC4CC4)cc3)C2)no1` (stereo not given), the Percent Effect is 25.9%.

For `Cc1ncsc1C(=O)NC1CCN(CCC(N)=O)CC1`, the Percent Effect stood at 9.76%.

For `CCn1cc(N)c(C(=O)NCc2cnn(C)c2)n1`, the Percent Effect was determined as 11.1%.

Take `O=C(NCCNc1ccc(C(F)(F)F)cn1)c1ccc(Br)cc1F`: the Percent Effect is 14.1%.

Consider `CCc1ccc(C(=O)N2CCCC(c3noc(CC)n3)C2)o1` (stereo not given), for which the Percent Effect turned out to be 7.06%.

With `CN(c1ccc(C(=O)NCCCN2CCOCC2)c(Cl)c1)S(C)(=O)=O`, the Percent Effect was found to be 11.1%.

Regarding `CCN1CCCC1CN(CCN(C)C)S(=O)(=O)c1ccc(C#N)cc1` (stereo not given), the Percent Effect is 15%.

Consider `CN(C)C(C)(C)CNC(=O)C(C)(C)c1ccccc1F`, for which the Percent Effect is -2.56%.

The values above are taken from ChEMBL document CHEMBL3988442, “University of Dundee, Small-Polar-MMV Screening Library” (2021).
